Experimental data published in ChEMBL document CHEMBL3988442, “University of Dundee, Small-Polar-MMV Screening Library” (2021).
Among all 48,000 compounds or so, about 13,000 (27%) showed an effect of 50% or more. Some of the results follow.

The molecules below were run on Wolbachia pipientis (assay: Anti-Wolbachia Cell-Based Screen). Details: 5 µM.
Format: functional
Set-up: scale not given: in the data most compounds retested in dose-response had high values
In the case of `O=C(O)C(F)(F)F.O=S(=O)(NC[C@]12COC[C@H]1CN(c1ncc(F)cn1)C2)C1CC1`, the “Percent Effect” value is reported as 7.707%.
For `Cl.O=S(=O)(c1ccc(Cl)cc1)N1CCc2nc(C3CCNCC3)ncc2C1`, the “Percent Effect” value was 112%.
With `CC(C)c1noc(CN(Cc2cccs2)C2CC2)n1` the “Percent Effect” value was 16.09%.
In the case of `CC(C)Cc1cc(C(=O)N2CCC[C@H]2C(=O)N2CCOCC2)on1`, the “Percent Effect” value is reported as -13.85%.
`NC(=O)CCn1cc(CNCCCc2ccccc2O)c2ccccc21` was tested, and the “Percent Effect” value was 15.24%.
`CS(=O)(=O)c1cc(Cl)cnc1C1CCN(C(=O)C2CC2)CC1` was tested, and the “Percent Effect” value was 82.8%.
`Cn1cnc2c1CCN(CCS(=O)(=O)c1ccccc1)C2` was tested, and the “Percent Effect” value was 2.795%.
`COCC(C)(C#N)NC(=O)COc1ccccc1` (stereo unspecified) was tested, and the “Percent Effect” value was -21.26%.
`Cc1cccc(CN(Cc2ccc(C)o2)C2CC(C)(C)NC(C)(C)C2)n1.O=C(O)CC(O)(CC(=O)O)C(=O)O` was tested, and the “Percent Effect” value was -13.89%.
With `CN1CCN(Cc2ccccc2Oc2cncc(C(N)=O)n2)CC1` the “Percent Effect” value was 7.262%.
In the case of `Cc1cc(C2CCC2)nc(N(C)Cc2ncccc2C)n1`, the “Percent Effect” value is reported as 22.22%.
`CN[C@@H]1CCC[C@@H](Oc2ccccc2Oc2ccc(C)cc2)[C@@H]1O` was tested, and the “Percent Effect” value was 109.8%.
In the case of `O=C(c1nc(=O)[nH][nH]1)N1CCCN(CC2CCCCC2)CC1`, the “Percent Effect” value is reported as 4.28%.
For `CC1(C)Cc2nc(C(C)(C)C)ncc2C(NC(=O)C2(N)CC2)C1` (stereo unspecified), the “Percent Effect” value was 76.58%.
`CNC(=O)c1cc2c(nc1N(C)C)CCN(c1ncc(F)cn1)CC2.O=C(O)C(F)(F)F` was tested, and the “Percent Effect” value was 86.67%.
For `CC(C)NC(=O)CN(C)C(=O)c1csc(Cc2ccccc2F)n1`, the “Percent Effect” value was 122.3%.
With `NC(=O)C(NC(=O)Cc1cnn(-c2ccccc2)n1)c1ccccc1` (stereo unspecified) the “Percent Effect” value was -10.55%.
In the case of `O=C(O)C(F)(F)F.O=C(O)[C@]12CCCN(Cc3ccoc3)C[C@H]1CN(c1ncccn1)C2`, the “Percent Effect” value is reported as 0.4182%.
In the case of `O=C(O)C(c1ccc2c(c1)OCCO2)N1CCSCC1` (stereo unspecified), the “Percent Effect” value is reported as 3.219%.
In the case of `COCC[C@]1(O)CCN(c2ncc(Cl)cc2F)C[C@H]1C`, the “Percent Effect” value is reported as -5.057%.
In the case of `CCc1nc(C)c(C(=O)N2C[C@H]3CC[C@@H]2CN(S(=O)(=O)N(C)C)C3)s1`, the “Percent Effect” value is reported as 8.94%.
With `CC(=O)N1[C@H](Cn2cncn2)C[C@@H]2CN(Cc3ccncc3)CC[C@@H]21.O=C(O)C(F)(F)F.O=C(O)C(F)(F)F` the “Percent Effect” value was -2.106%.
With `COc1ccc(NC(C)C(=O)NCCc2cccs2)cc1F` (stereo unspecified) the “Percent Effect” value was -5.142%.
`Cc1cc(C)n(CC2CCCN2CC(=O)N(C)C)n1` (stereo unspecified) was tested, and the “Percent Effect” value was -0.9617%.
In the case of `O=C(CC1CCCCC1)NC1CCCc2nc(N3CCOCC3)ncc21` (stereo unspecified), the “Percent Effect” value is reported as 100.9%.
In the case of `CCOC(C)c1nc(Cn2cc(C)cn2)cs1` (stereo unspecified), the “Percent Effect” value is reported as -10.7%.
With `CCCc1nnc(NCCc2noc(C3CCCC3)n2)o1` the “Percent Effect” value was 110.1%.
`CCC1CN(Cc2nc(C(C)C)no2)CCC(=O)N1Cc1ccccc1` (stereo unspecified) was tested, and the “Percent Effect” value was 11.67%.
`CCc1nc(NC(=O)NCCc2scnc2C)nn1C` was tested, and the “Percent Effect” value was 3.208%.
With `Cc1nnc2n1CCN(Cc1ncc(-c3ccc(Cl)cc3)o1)C2` the “Percent Effect” value was -13.18%.
With `CCN(CC1CCCO1)C(=O)NCCNC(=O)c1ccccc1F` (stereo unspecified) the “Percent Effect” value was 93.7%.
`c1ccc(-n2cc(CNC3CCc4ncnn4C3)cn2)cc1` (stereo unspecified) was tested, and the “Percent Effect” value was 107.7%.
For `O=C(O)C(F)(F)F.O=C(c1cscn1)N1CCc2ncnc(-c3cccnc3)c2CC1`, the “Percent Effect” value was 99.58%.
`O=C(c1cccs1)N1CCC(O)(CN2CCc3ccccc3C2)C1` (stereo unspecified) was tested, and the “Percent Effect” value was -8.795%.
For `Cc1ccc(CNC2CC3(CCN(CCO)CC3)c3ccccc32)s1.O=C(O)C(F)(F)F.O=C(O)C(F)(F)F` (stereo unspecified), the “Percent Effect” value was 107.2%.
`CC(NCc1cccc2c1OCCO2)c1cc2c(cc1Br)OCCO2` (stereo unspecified) was tested, and the “Percent Effect” value was -2.569%.
`CNc1cc(CNC(=O)c2ccccc2)nc(-c2ccncc2)n1` was tested, and the “Percent Effect” value was -7.143%.
With `COC(=O)c1ccc(/C=C/c2ncc(C(=O)O)s2)cc1` the “Percent Effect” value was 5.854%.
With `Cc1cccc2c(CCNC(=O)NCCC[S+](C)[O-])c[nH]c12` (stereo unspecified) the “Percent Effect” value was 21.8%.
In the case of `Cc1nn(C)c(C)c1C1CCCN1Cc1nc2ccccc2c(=O)[nH]1` (stereo unspecified), the “Percent Effect” value is reported as 97.01%.
In the case of `COc1cccc(-c2cccc(CN3C[C@@H]4CC[C@H](C3)N(C)C4=O)c2)c1`, the “Percent Effect” value is reported as 5.514%.
For `CS(=O)(=O)NCCCN1CCCC1c1ccccc1` (stereo unspecified), the “Percent Effect” value was -6.695%.
For `COCCN1CCC2(CC1)CC(N1CCOCC1)c1cc(C)ccc12.O=C(O)C(F)(F)F.O=C(O)C(F)(F)F` (stereo unspecified), the “Percent Effect” value was -13.01%.
With `O=C1CCCCCN1CCC(=O)N1CCCC(c2ccn[nH]2)C1` (stereo unspecified) the “Percent Effect” value was 2.164%.
With `CCC(C(=O)NCc1csc(-c2ncccn2)n1)n1cccn1` (stereo unspecified) the “Percent Effect” value was 6.719%.
With `CCN(CC)S(=O)(=O)N1CCCN(CC(=O)NC(C)C)CC1` the “Percent Effect” value was -10.54%.
In the case of `CC(C(=O)NCc1ccnc(N(C)C)c1)n1cncn1` (stereo unspecified), the “Percent Effect” value is reported as -16.73%.
In the case of `CCOCC(O)CN1CCN(C(=O)c2ccnc(N(C)C)c2)CC1` (stereo unspecified), the “Percent Effect” value is reported as -11.71%.
With `CN(Cc1ccon1)CC1CCOc2ccccc2C1` (stereo unspecified) the “Percent Effect” value was -13.25%.
For `CCc1nc(CN(C)C(=O)C2CC(=O)N(c3cccc(O)c3)C2)no1` (stereo unspecified), the “Percent Effect” value was 15.35%.
`COc1ccc(Cc2cccc(C3CCN(C)CC3)n2)cc1` was tested, and the “Percent Effect” value was -4.713%.
In the case of `CN(C)C(=O)[C@@H]1CCO[C@@H]2CCN(c3ncccn3)C[C@@H]21.O=C(O)C(F)(F)F`, the “Percent Effect” value is reported as 0.2661%.
`Cc1nn(C)c(Cl)c1C1CCCN1c1ncnc2sccc12` (stereo unspecified) was tested, and the “Percent Effect” value was -14.86%.
For `CCO[C@@H]1CC[C@H]2[C@H]1OCCN2C(=O)c1ccc(C)o1`, the “Percent Effect” value was 0.08907%.
In the case of `COc1ccc(-n2c(SCC(=O)O)nnc2-c2cn[nH]c2)cc1`, the “Percent Effect” value is reported as -10.86%.
For `c1c[nH]c2nc(C3CCNC3)nc-2c1` (stereo unspecified), the “Percent Effect” value was 89.57%.
For `OCC1(CC2CC2)CCCN(Cc2ccc(C(F)(F)F)nc2)C1` (stereo unspecified), the “Percent Effect” value was -8.11%.
With `CCCc1cc(C(=O)N(C)Cc2cccc3ncccc23)n(C)n1` the “Percent Effect” value was 20.91%.
For `COCCN(Cc1ccccn1)C(=O)CC1OCCc2sccc21` (stereo unspecified), the “Percent Effect” value was 9.879%.
For `Cc1cc(C)n(CC2CCCN2C(=O)c2ccc(NC3CC3)nc2)n1` (stereo unspecified), the “Percent Effect” value was 104.7%.
For `O=C(Cc1ccncc1)N1C[C@@H]2CC[C@H](C1)N(Cc1ccccc1)C2=O`, the “Percent Effect” value was 6.116%.
With `O=C(C1CCOC1)N1CCN(CC(F)(F)F)c2ccccc21` (stereo unspecified) the “Percent Effect” value was 125.3%.
With `Cn1cc(CNC(=O)NCCOc2ccc(F)c(F)c2)cn1` the “Percent Effect” value was -13.41%.
For `COc1ccc(C#N)cc1CSCCN1CCOCC1`, the “Percent Effect” value was -1.196%.
In the case of `CN1C(=O)C(C)(C)COc2cc(NS(=O)(=O)c3ccccc3F)ccc21`, the “Percent Effect” value is reported as 192.1%.
`CC(C)(C)c1coc([C@@H]2COCCN2Cc2cnc3ccccc3c2)n1` was tested, and the “Percent Effect” value was -14.41%.
